M1 ag: human M1 muscarinic receptor agonism; activation, % at 3 µM; P11229; AID 588814; 360,000 compounds, 0.33% hits; CHO-K1 hM1, Fluo-8 calcium fluorescence, agonist mode; 0% DMSO, 100% acetylcholine EC100;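 active = activation above the run's mean compound activation plus 3 SD, cut at about 16% in these data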;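 note: peak over basal fluorescence ratio within a 140 s kinetic read after compound addition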
Target sequence (P11229 whole entry, looked up): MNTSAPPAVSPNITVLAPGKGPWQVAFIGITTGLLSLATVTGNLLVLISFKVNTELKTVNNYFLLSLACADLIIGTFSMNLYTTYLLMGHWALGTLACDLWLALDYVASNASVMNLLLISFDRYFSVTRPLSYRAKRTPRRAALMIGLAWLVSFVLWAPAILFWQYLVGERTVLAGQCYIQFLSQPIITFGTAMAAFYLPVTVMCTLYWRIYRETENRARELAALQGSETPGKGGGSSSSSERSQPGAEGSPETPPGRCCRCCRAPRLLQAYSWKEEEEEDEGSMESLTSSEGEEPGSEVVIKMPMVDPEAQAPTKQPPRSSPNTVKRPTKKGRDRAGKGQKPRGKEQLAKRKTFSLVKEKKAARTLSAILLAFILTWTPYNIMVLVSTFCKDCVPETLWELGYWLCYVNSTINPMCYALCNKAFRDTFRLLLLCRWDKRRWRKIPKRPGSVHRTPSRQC
M1 PAM: human CHRM1 positive allosteric modulation; CHO-K1 hM1, Fluo-8 calcium fluorescence, ACh EC20; 0% = ACh EC20, 100% = maximal ACh; activation, % at 3 µM; 360,000 compounds, 0.088% hits; in the data active = activation above about 19%, passing the limit was not always enough
CHO-K1 Ca antag: M1 antagonist counterscreen hit in parental CHO-K1 cells; ATP-induced calcium, Fluo-8 fluorescence; inhibition, % at 3 µM; 360,000 compounds, 0.6% hits;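 active = inhibition above a per-plate cutoff, the plate's mean sample inhibition plus 3 SD, cut at about 24% in these data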;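 note: 0% = DMSO plus EC80 ATP and 100% = DMSO alone without ATP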
M1 antag: antagonists of human M1 muscarinic receptor | inhibition, % at 3 µM | CHO-K1 hM1, Fluo-8 calcium fluorescence, ACh EC80 antagonist | AID 588852 | 360,000 compounds, 1.3% hits;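 active = percent inhibition above its own plate's cutoff, namely the mean of that plate's compound wells plus 3 SD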;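 note: peak over basal fluorescence ratio during 140 s after agonist addition; 0% = ACh EC80 plus DMSO and 100% = DMSO alone without agonist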
CHO-K1 Ca ag: counter-screen for M1 agonists: effect in parental CHO-K1 cells | Fluo-8 calcium fluorescence; scaled to maximal ATP response, vehicle zero | activation, % at 3 µM | 360,000 compounds, 0.48% hits | AID 602248; in the data active = activation above about 15%;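 note: untransfected CHO-K1 host cells lacking M1 receptor as counterscreen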
CHO-K1 Ca PAM: nonselective activator or artifact in parental CHO-K1 calcium assay; ATP EC20, Fluo-8 calcium fluorescence; 0% at ATP EC20, 100% at ATP max; activation, % at 3 µM; 360,000 compounds, 0.02% hits; AID 602247;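 active = activation above the run cutoff, the mean activation of all test compounds plus 3 SD, cut at about 40% in these data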;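 note: peak over basal fluorescence ratio in a 140 s read after ATP addition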
The depositor's hits bear a star. Most compounds without a hit are left out; they make up all but 2.3% or so of the library.

SMILES	M1 ag	M1 PAM	CHO-K1 Ca antag	M1 antag	CHO-K1 Ca ag	CHO-K1 Ca PAM
CCS(=O)(=O)c1ncc(Cl)c(C(=O)Nc2ccc(S(=O)(=O)N(C)c3ccccc3)cc2)n1	-6	-24	14	88*	1	-30
O=C(C[n+]1cccc(Br)c1)c1ccc(-c2ccccc2)cc1	-11	-27	0	38*	3	13
CCN(CC)S(=O)(=O)c1ccc(C)c(NC(=O)CNc2cccc(S(=O)(=O)N3CCOCC3)c2)c1	-1	-2	11	3	9	3
O=C(C1CCC1)N1CCN(c2cccc(C(F)(F)F)c2)CC1	-3	6	-9	-23	2	8
OC(CN1CCN(c2cccc(C(F)(F)F)c2)CC1)c1c[nH]c2ccccc12 (stereo not given)	-3	-2	30*	12	2	-7
O=C(Nc1ccnn1C1CCN(C2CCC2)CC1)c1ccccc1Cl	-5	8	46*	-15	1	9
CCCCN(CC)CCCNC(=O)C1CCN(c2ncnc3c2sc2cccc(F)c23)CC1	-5	-18	-1	42*	0	-8
COc1ccc(-c2ccccc2NC(=O)C2CCCN(Cc3ccc(C)o3)C2)cc1 (stereo not given)	8	14	9	12	0	-14
CCN(CC#CCC1(O)c2ccccc2-c2ccccc21)C(C)C	-6	-22	1	71*	0	2
O=C(CN1CCN(Cc2ccccc2)CC1)Nc1cccc(C(F)(F)F)c1	-4	11	26*	-10	0	-8
CC(=O)NC(C)(c1ccccc1)c1nc(-c2csc3ccccc23)cs1 (stereo not given)	-6	-1	-16	-8	1	14
CC(C)(C)c1cc(C2=CSC3=NCCN23)cc(C(C)(C)C)c1O	-10	-26	-5	36*	3	9
COc1ccccc1NC(=O)Nc1ccnn1C1CCN(C(=O)C2CCOC2)CC1 (stereo not given)	-3	0	17	-2	0	-16
COc1ccc(-c2nc(-c3ccc(NC(=O)c4ccncc4)cc3)no2)cc1OC	0	-21	8	39*	4	-7
CC1CCN(CC(=O)Nc2ccccc2-c2ccccc2)CC1	-12	-34	-17	33*	-1	-11
Cc1cc(=O)n2nc(N3CCCC(C(=O)N4CCOCC4)C3)sc2n1 (stereo not given)	-2	10	-11	-14	1	18
CON(C)C(=O)CC1(CN(Cc2ccccc2)C(=O)OC(C)(C)C)CCCCC1	-1	-1	-17	5	-1	3
COc1ccc(Br)cc1CSC(=N)N	-13	-1	1	0	2	3
Cc1ccc(NC(=O)Nc2ccc3c(c2)N(C)C(=O)CS3)cc1C	0	-23	35*	32*	13	-6
Cc1cccc(N2CCN(C(=O)c3ccc(NS(=O)(=O)c4c(C)noc4C)cc3)CC2)c1C	-3	1	2	-2	0	7
O=C(COC(=O)CCc1nc2ccccc2c(=O)[nH]1)Nc1ccccc1OC(F)F	5	24*	9	-15	0	3
CN(CC/C=C1/c2ccccc2CSc2ccccc21)CCCO	-9	-23	-6	89*	2	16
COc1cccc(NC(=O)c2cccc(N3C(=O)C4C5C=CC(C5)C4C3=O)c2)c1 (stereo not given)	4	10	6	-7	6	-28
c1ccc(-n2cc(CN3CCCC3)c(-c3ccc4c(c3)OCO4)n2)cc1	-7	1	-4	-7	20*	13
CC(C)c1ccc(CCNC(=O)c2cccc(S(=O)(=O)N3CCN(C)CC3)c2)cc1	3	-2	-2	-2	16*	10
SMILES	M1 ag	M1 PAM	CHO-K1 Ca antag	M1 antag	CHO-K1 Ca ag	CHO-K1 Ca PAM
Cn1cnc(S(=O)(=O)N2CCCCC2c2cc(C(=O)Nc3ccccc3Cl)no2)c1 (stereo not given)	1	11	0	-17	1	20
Cc1cc(Oc2ccccc2)nc(-c2ccccc2)n1	-4	9	-36	-10	-1	6
CC(=O)NCc1nc2ccccc2n1Cc1ccccc1F	-2	-1	24*	14	0	-8
Cc1cccc(C)c1-n1nnnc1C(c1cc2ccccc2o1)N1CCN(C/C=C/c2ccccc2)CC1 (stereo not given)	-4	-25	-22	56*	1	14
CCN(CC)CCNC(=O)c1ccc(NC(=O)c2c(C)nn(-c3ccc(F)cc3)c2Cl)cc1	-10	-33	-1	101*	3	3
CC(=O)Nc1sc2c(c1C(c1ccccn1)N1CCN(C)CC1)CCCC2 (stereo not given)	-5	-21	1	48*	0	-7
CCC(=O)N1CCc2cc(S(=O)(=O)NCCC(=O)N3CCN(c4cccc(C)c4)C(C)C3)ccc21 (stereo not given)	1	-16	20	23	16*	-7
CC1CCC(NC(=O)C2COc3ccccc3O2)CC1 (stereo not given)	-6	2	21	-5	-1	-8
c1ccc(-c2ccccc2OCCCCn2ccnc2)cc1	-6	-19	-8	13	3	10
NC(=O)c1nsc(C(=O)N(c2ccccc2F)C(C(=O)NCc2ccc(F)cc2)c2ccc(O)cc2)c1N (stereo not given)	-1	-20	4	37*	8	5
Cc1cnc2ncc3sccc3c2c1	-6	4	-12	-5	0	6
COc1ccc(CC(=O)OCC(=O)Nc2cccnc2Cl)cc1OC	6	1	-7	35*	1	9
COC(=O)Cn1nc(-c2ccc(C)c(S(=O)(=O)N(C)C)c2)c2ccccc2c1=O	-2	7	1	-10	0	8
O=C1/C(=C/c2cccc(F)c2)Oc2cc(O)ccc21	7	-2	-14	-1	15*	-7
CCCC(O)(c1ccccc1)C(CN1CCOCC1)c1ccccc1 (stereo not given)	-4	11	-27	-16	0	13
COc1ccccc1NC(=O)c1ccccc1-c1nc(-c2ccccc2OC)no1	0	-11	0	29*	5	23
CCOC(=O)C1CCN(C(=O)Cn2nc(CC)n3cccc3c2=O)CC1	-1	6	-14	-6	1	16
Cc1cc(-n2cccn2)ccc1CN1CCN(CC(C)C)C(CCO)C1 (stereo not given)	-7	-24	-17	48*	1	16
Cc1c(Cl)cnc(NC(=O)COC(=O)c2cccc(S(=O)(=O)N3c4ccccc4CC3C)c2)c1Cl (stereo not given)	-7	-11	-5	4	1	-6
COc1cccc2c1cc1c(=O)n(CC(=O)NCCCN3CCCCC3)nc(C)n12	-4	2	-15	2	1	23
COc1ccc(/C=C2\CN(Cc3ccccc3)C/C(=C\c3ccc(OC)c(O)c3)C2=O)cc1O	-2	-16	4	28*	7	10

Screens deposited in PubChem BioAssay by The Scripps Research Institute Molecular Screening Center.
